Several values for one entry are separate records, joined by “and”; a condition that tells them apart may be missing. Identical values can stand only once. Results filed as inconclusive are left out. A structure can be active in one record and inactive in another. Activity calls are given as the source filed them. Unless noted, calls follow the shape of the dose curve; as a rule, active = well fitted curve in the direction sought with a large enough effect in the repeat runs; inconclusive = weak or mixed curves; inactive = no such curve, though single readings can be large; an effect the other way counts as inactive or inconclusive.
Tests used:
[1] = qHTS assay to identify small molecule antagonists of the androgen receptor (AR) signaling pathway using the MDA cell line in the presence of 0.5 nM R1881 - cell viability counter screen (AID 1259242); also: nearly all actives have a fitted effect of over 45% in size
Method in brief: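 MDA-kb2 cells (MMTV-luciferase, AR/GR responsive) were treated with compounds plus 0.5 nM R1881 (final) for 16 hr at 37C, 0% CO2. Viability was then read in the same wells as live-cell protease fluorescence (CellTiter-Fluor, 30 min).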

[2] = qHTS assay to identify small molecule HDAC inhibitors (AID 1259364); also: top concentration of the series differs between compounds; nearly all actives have a fitted effect of over 45% in size
Method in brief: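 Wild-type HCT-116 cells, plated overnight at 37 C, exposed to compounds 2 hr at 37 C; luminogenic HDAC-Glo substrate then added 30 min at room temperature. Luminescence reports relative endogenous class I/II HDAC activity.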

[3] = qHTS assay to identify small molecule HDAC inhibitors - cell viability counter screen (AID 1259365); also: series mostly up to about 92 µM; nearly all actives have a fitted effect of over 50% in size
Method in brief: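 CellTiter-Glo luminescence (30 min, room temperature) reported viability after a 2 h compound exposure at 37 C. Cells: wild-type HCT-116, 1,500 per well, seeded the night before.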

[4] = qHTS assay to identify small molecule agonists of the sonic hedgehog signaling (Shh) pathway (AID 1259368; calls by dose curve;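 also: NIH/3T3-derived 3T3Gli1-Luc cells carrying a stable Gli1-driven firefly luciferase reporter; series mostly up to about 92 µM; nearly all actives have a fitted effect of over 15% in size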)
Method in brief: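 NIH/3T3-derived 3T3Gli1-Luc cells with stably integrated Gli1-driven firefly luciferase, 2,000 cells/well, compounds added after 4 hr. Incubated 24 hr at 37C, 5% CO2; luminescence read after 30 min with luciferase reagent at room temperature.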

[5] = biological target: Estrogen receptor beta (Homo sapiens) (UniProt Q92731); experiment: qHTS assay to identify small molecule agonists of the estrogen receptor beta (ER-beta) signaling pathway (AID 1259377; active = well fitted activation curve with a large enough effect in the signal ratio in the repeat runs, not every such curve was filed as active; the % refers to the signal ratio)
Method in brief: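 Ratiometric beta-lactamase FRET read-out came after 2 h substrate loading at room temperature. It followed 16 h compound treatment at 37C of GripTite HEK293T cells carrying a UAS-bla reporter, plated in 2% charcoal-stripped FBS medium.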

[6] = biological target: Estrogen receptor beta (Homo sapiens) (UniProt Q92731); experiment: qHTS assay to identify small molecule antagonists of the estrogen receptor beta (ER-beta) signaling pathway (AID 1259378; active = well fitted inhibition curve with a large enough effect in the signal ratio in the repeat runs, not every such curve was filed as active; the % refers to the signal ratio; also: potency is read from the fitted curve at half-maximal effect)
Method in brief: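 ER-beta-UAS-bla HEK293T (GripTite) cells in 2% charcoal-stripped FBS medium were preincubated 6 hr at 37C, dosed with compound, then stimulated with 1 nM E2 (final) for 16 hr; beta-lactamase reporter read by B/G FRET fluorescence after 2 hr substrate loading.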

[7] = qHTS assay to identify small molecule agonists of the androgen receptor (AR) signaling pathway in the presence of an antagonist - cell viability counter screen (AID 1259379); also: nearly all actives have a fitted effect of over 25% in size; also: potency is read from the fitted curve at half-maximal effect;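 as to activity change, negative = cytotoxicity: MDA-kb2 human breast cancer cells carrying an MMTV luciferase reporter; series mostly up to about 92 µM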
Method in brief: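 MDA-kb2 cells (MMTV-luciferase, AR/GR), 3,000/well, 5 h attachment, then 3.0 µM nilutamide (final) and compounds at 15 concentrations. Viability by CellTiter-Fluor fluorescence after 16 h at 37 °C, 0% CO2, in the reporter wells.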

[8] = qHTS assay to identify small molecule antagonists of the estrogen receptor beta (ER-beta) signaling pathway - cell viability counter screen (AID 1259382); also: series mostly up to about 92 µM; nearly all actives have a fitted effect of over 55% in size
Method in brief: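 ER-beta-UAS-bla HEK293T cells in 2% charcoal-stripped FBS medium, treated with compound plus 1 nM 17-beta-estradiol for 16 h at 37C. Viability read by CellTiter-Glo luminescence after 30 min at room temperature in the same wells.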

[9] = qHTS assay to identify small molecule agonists of the sonic hedgehog signaling (Shh) pathway - cell viability counter screen (AID 1259366); also: nearly all actives have a fitted effect of over 50% in size; also: potency is read from the fitted curve at half-maximal effect
Method in brief: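 Cytotoxicity counter screen: CellTiter-Fluor reagent added after 23 h compound exposure, then 1 h at 37C and fluorescence read. Cells were 3T3 Gli1-Luc, seeded 2,000 per well and dosed 4 h post-plating.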

[10] = biological target: Estrogen receptor (Homo sapiens) (UniProt P03372); experiment: qHTS assay to identify small molecule agonists of the estrogen receptor alpha (ER-alpha) signaling pathway in the presence of an antagonist (AID 1259383; calls by dose curve; also: top concentration of the series differs between compounds; nearly all actives have a fitted effect of over 15% in size)
Method in brief: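 VM7Luc4E2 cells express endogenous full-length ER-alpha with an ERE-luciferase reporter and were hormone-deprived for 5 days. Compounds at 15 concentrations were added with 10.0nM ICI-182,780 for 22hr at 37C. Luminescence was read with ONE-Glo.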

[11] = qHTS assay to identify small molecule agonists or antagonists of the thyroid stimulating hormone receptor (TSHR) signaling pathway - wild type cell line counter screen (AID 1259384; calls by dose curve)
Method in brief: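 Wild-type HEK293 cells were plated 18 h at 37 C/5% CO2, pin-dosed with compound plus Ro20-1724 medium, held 30 min at room temperature, then given cAMP-d2 and anti-cAMP-cryptate; fluorescence was read after 1 h. Fifteen concentrations, triplicate.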

[12] = biological target: Thyrotropin receptor (Homo sapiens) (UniProt P16473); experiment: qHTS assay to identify small molecule antagonists of the thyroid stimulating hormone receptor (TSHR) signaling pathway (AID 1259385; calls by dose curve; also: nearly all actives have a fitted effect of over 20% in size)
Method in brief: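 TSHR-HEK293 cells were plated and held 18 h at 37C/5% CO2, then given compound plus Ro20-1724 and stimulated with TSH at 1.5 ng/mL final. After 30 min at room temperature, cAMP was detected with cAMP-d2/anti-cAMP-cryptate (1 h) by fluorescence.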

[13] = biological target: Estrogen receptor (Homo sapiens) (UniProt P03372); experiment: qHTS assay to identify small molecule antagonists of the estrogen receptor alpha (ER-alpha) signaling pathway using the BG1 cell line in the presence of 0.1 nM 17-beta-estradiol (AID 1259244); also: nearly all actives have a fitted effect of over 50% in size
Method in brief: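 VM7Luc4E2 cells (endogenous full-length ER-alpha, 4×ERE-luciferase), kept 5 days in phenol red-free, charcoal-stripped FBS medium; 4,000 cells/well. Compounds added with 0.1 nM (final) 17beta-estradiol, 22 hr at 37C; luminescence read with ONE-Glo after 30 min.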

[14] = qHTS assay to identify small molecule antagonists of the sonic hedgehog signaling (Shh) pathway - cell viability counter screen (AID 1259367); also: nearly all actives have a fitted effect of over 55% in size; also: potency is read from the fitted curve at half-maximal effect
Method in brief: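 After a 4 hr settling period, 3T3 Gli1-Luc cells were treated with DMSO-dissolved chemicals and conditioned medium, kept 24 hr at 37C in 5% CO2, and assayed for viability by CellTiter-Fluor fluorescence following 1 hr reagent incubation.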

[15] = qHTS assay to identify small molecule antagonists of the sonic hedgehog signaling (Shh) pathway (AID 1259369; calls by dose curve; also: nearly all actives have a fitted effect of over 45% in size; also: potency is read from the fitted curve at half-maximal effect)
Method in brief: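 NIH/3T3-derived Gli1-Luc reporter cells plated 4 h, dosed with compound, then stimulated with conditioned medium for 24 h at 37 C. Firefly luciferase luminescence read after 30 min with detection reagent at room temperature.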

[16] = qHTS assay to identify small molecule agonists of the estrogen receptor beta (ER-beta) signaling pathway - cell viability counter screen (AID 1259380); also: nearly all actives have a fitted effect of over 30% in size; also: potency is read from the fitted curve at half-maximal effect
Method in brief: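 ER-beta-UAS-bla HEK293T cells in medium with 2% charcoal-stripped FBS, pre-incubated 6 hr, then treated 16 hr at 37C. Cytotoxicity read in the same wells by CellTiter-Glo luminescence after 30 min at room temperature.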

[17] = qHTS assay to identify small molecule agonists of the estrogen receptor alpha (ER-alpha) signaling pathway in the presence of an antagonist - cell viability counter screen (AID 1259386);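 also: cells exposed to compounds for 22 h at 37 °C before the viability read; nearly all actives have a fitted effect of over 30% in size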; also: potency is read from the fitted curve at half-maximal effect; as to activity change, negative = cytotoxicity: series mostly up to about 92 µM
Method in brief: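 Cell viability in VM7Luc4E2 cells (endogenous full-length ER-alpha) measured by CellTiter-Fluor fluorescence in the same wells as the luciferase screen. Cells pre-cultured 5 days in charcoal-stripped serum, then treated 22 h with compounds at 15 concentrations plus 10.0nM ICI-182,780.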

[18] = qHTS assay to identify small molecule phospholipidosis (PLD) inducers (AID 1259344; active = well fitted curve in the direction sought with a large enough effect; an effect the other way counts as inactive or inconclusive)
Method in brief: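 HepG2 cells grown on collagen I take up LipidTOX Red while exposed to compound for 24 h; after fixation they are imaged at 20x and pit metrics are extracted.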
% is scaled to controls: 0 for no effect and ±100 for the full control effect.

Sequence of Thyrotropin receptor (Homo sapiens) (P16473 whole entry, looked up): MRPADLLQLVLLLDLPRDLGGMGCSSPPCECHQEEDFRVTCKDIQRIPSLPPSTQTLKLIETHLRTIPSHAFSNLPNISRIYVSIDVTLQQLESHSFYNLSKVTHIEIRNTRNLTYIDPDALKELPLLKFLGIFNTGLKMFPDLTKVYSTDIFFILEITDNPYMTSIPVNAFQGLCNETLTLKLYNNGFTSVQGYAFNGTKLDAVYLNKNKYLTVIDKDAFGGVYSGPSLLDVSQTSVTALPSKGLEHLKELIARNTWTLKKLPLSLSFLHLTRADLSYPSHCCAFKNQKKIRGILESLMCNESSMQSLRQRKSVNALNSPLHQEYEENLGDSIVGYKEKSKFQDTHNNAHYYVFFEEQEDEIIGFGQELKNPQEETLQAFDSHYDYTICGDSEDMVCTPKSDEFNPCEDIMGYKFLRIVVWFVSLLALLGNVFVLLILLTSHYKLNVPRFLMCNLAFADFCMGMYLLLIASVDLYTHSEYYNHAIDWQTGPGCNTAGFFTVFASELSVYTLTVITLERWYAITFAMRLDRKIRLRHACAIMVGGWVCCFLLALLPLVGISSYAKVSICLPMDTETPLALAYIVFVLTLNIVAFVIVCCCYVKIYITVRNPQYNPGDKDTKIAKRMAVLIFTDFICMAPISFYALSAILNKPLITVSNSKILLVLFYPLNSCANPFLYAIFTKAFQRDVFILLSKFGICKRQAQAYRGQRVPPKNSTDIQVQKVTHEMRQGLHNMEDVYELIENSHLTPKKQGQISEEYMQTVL
Sequence of Estrogen receptor (Homo sapiens) (P03372 whole entry, looked up): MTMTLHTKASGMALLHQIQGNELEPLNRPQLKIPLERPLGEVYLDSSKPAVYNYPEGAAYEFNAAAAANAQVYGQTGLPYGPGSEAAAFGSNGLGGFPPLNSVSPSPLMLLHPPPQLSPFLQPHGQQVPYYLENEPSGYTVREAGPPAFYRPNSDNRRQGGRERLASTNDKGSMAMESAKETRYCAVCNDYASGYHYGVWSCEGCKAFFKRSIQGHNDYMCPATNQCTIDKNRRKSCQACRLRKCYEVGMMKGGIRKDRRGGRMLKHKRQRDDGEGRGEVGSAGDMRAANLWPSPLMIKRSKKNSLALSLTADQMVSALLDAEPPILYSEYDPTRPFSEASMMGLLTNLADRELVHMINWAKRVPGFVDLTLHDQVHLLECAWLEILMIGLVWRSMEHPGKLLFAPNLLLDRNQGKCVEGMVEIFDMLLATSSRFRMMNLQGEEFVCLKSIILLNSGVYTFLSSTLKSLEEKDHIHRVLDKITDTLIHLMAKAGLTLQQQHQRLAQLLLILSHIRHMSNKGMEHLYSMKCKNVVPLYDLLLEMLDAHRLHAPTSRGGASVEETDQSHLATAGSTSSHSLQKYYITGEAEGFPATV
Sequence of Estrogen receptor beta (Homo sapiens) (Q92731 whole entry, looked up): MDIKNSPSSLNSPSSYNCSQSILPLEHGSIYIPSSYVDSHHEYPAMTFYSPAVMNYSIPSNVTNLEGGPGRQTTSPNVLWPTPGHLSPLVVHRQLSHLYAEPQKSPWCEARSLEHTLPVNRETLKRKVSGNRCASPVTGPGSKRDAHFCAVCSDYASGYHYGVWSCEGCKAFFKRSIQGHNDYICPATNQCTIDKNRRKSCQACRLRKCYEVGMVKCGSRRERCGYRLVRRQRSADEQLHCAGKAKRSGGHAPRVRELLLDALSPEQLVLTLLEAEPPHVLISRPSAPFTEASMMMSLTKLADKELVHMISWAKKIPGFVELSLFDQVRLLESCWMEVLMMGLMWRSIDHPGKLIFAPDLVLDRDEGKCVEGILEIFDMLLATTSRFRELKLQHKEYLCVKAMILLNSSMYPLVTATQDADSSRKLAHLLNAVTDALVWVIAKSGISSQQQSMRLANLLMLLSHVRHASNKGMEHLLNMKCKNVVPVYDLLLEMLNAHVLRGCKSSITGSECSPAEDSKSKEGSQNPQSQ

O=C(/C=C/c1ccc(O)c(O)c1)O[C@@H](C(=O)O)[C@@H](OC(=O)/C=C/c1ccc(O)c(O)c1)C(=O)O
inactive: Potency [1] | Potency [2] | Potency [3] | Potency [4] | Potency [5] | Potency [6] | Potency [7] | Potency [8]

Clc1ccnc(Cl)n1
inactive: Potency [1] | Potency [2] | Potency [3] | Potency [9] | Potency [4] | Potency [5] | Potency [7] | Potency [8] | Potency [10] | outcome [11] | Potency [12]

Cl[Si](Cl)(c1ccccc1)c1ccccc1
inactive: Potency [13] | Potency [2] | Potency [3] | Potency [9] | Potency [14] | Potency [4] | Potency [15] | Potency [7] | Potency [16] | Potency [8] | Potency [10] | outcome [11] | Potency [12]

COc1ccc2c(c1)c(CC(=O)OC/C=C(\C)CC/C=C(\C)CCC=C(C)C)c(C)n2C(=O)c1ccc(Cl)cc1
inactive: Potency [13] | Potency [3] | Potency [9] | Potency [14] | Potency [4] | Potency [15] | Potency [7] | Potency [16] | Potency [8] | Potency [10] | outcome [11] | Potency [12] | Potency [17]

CCCCNS(=O)(=O)c1ccc(C)cc1
inactive: Potency [13] | Potency [3] | Potency [9] | Potency [14] | Potency [4] | Potency [15] | Potency [7] | Potency [8] | Potency [10] | Potency [17]

CCc1oc2ccccc2c1C(=O)c1cc(I)c(O)c(I)c1
inactive: Potency [18] | Potency [2] | Potency [3] | Potency [9] | Potency [14] | Potency [10] | outcome [11] | Potency [12]

COc1cc2nc(N3CCN(C(=O)c4ccco4)CC3)nc(N)c2cc1OC
inactive: activity change, negative = inhibition [13] -15.5% [at 19 µM] | Potency [18] | activity change, negative = cytotoxicity [3] -0.972% [at 19 µM] | viability change, negative = cytotoxic [14] -24.8% [at 19 µM] | activity change [4] -4.98% [at 18.9 µM, stronger effect = higher value] | activation [5] -0.974% [at 19 µM] | activity, negative = inhibition [6] 1.22% [at 19 µM] | activity change, negative = cytotoxicity [8] -13.3% [at 19 µM] | cAMP activity change [11] -1.07% [at 18.9 µM] | activity change, negative = inhibition [12] -8.31% [at 19 µM] | activity change, negative = cytotoxicity [17] -1.18% [at 19 µM]

CCCCCc1ccc(Cl)cc1
inactive: Potency [13] | Potency [2] | Potency [3] | Potency [9] | Potency [14] | Potency [7] | Potency [16] | Potency [8] | Potency [10] | outcome [11] | Potency [12] | Potency [17]

CC(C(=O)O)c1ccc2c(c1)[nH]c1ccc(Cl)cc12 (stereo not given)
inactive: Potency [13] | Potency [18] | Potency [3] | Potency [9] | Potency [14] | Potency [15] | Potency [5] | Potency [6] | Potency [7] | Potency [8] | outcome [11] | Potency [12] | Potency [17]
active: Potency [16] 29.8 µM

CC(C)(c1cc(Br)c(OCC(Br)CBr)c(Br)c1)c1cc(Br)c(OCC(Br)CBr)c(Br)c1 (stereo not given)
inactive: Potency [13] | Potency [2] | Potency [3] | Potency [9] | Potency [14] | Potency [4] | Potency [15] | Potency [16] | Potency [8] | outcome [11] | Potency [12] | Potency [17]

CNC(=O)c1ccccc1Sc1ccc2c(/C=C/c3ccccn3)n[nH]c2c1
inactive: Potency [4] | outcome [11] | Potency [12]
active: Potency [9] 13.3 µM | Potency [7] 26.6 µM

Cc1nc(-c2ccc(Cl)cc2)oc1COC(C)(C)C(=O)O
inactive: Potency [18] | Potency [3] | Potency [9] | Potency [14] | Potency [15] | Potency [5] | Potency [6] | Potency [7] | Potency [8] | outcome [11] | Potency [12]

COCCOc1cc2cc(C(=O)NC3CCN(C(C)C)CC3)n(CC(=O)Nc3ccc(Cl)cn3)c2cn1
inactive: Potency [2] | Potency [3] | Potency [9] | Potency [14] | Potency [4] | Potency [5] | Potency [6] | Potency [16] | Potency [8] | outcome [11] | Potency [12]
active: Potency [15] 15.2 µM

Cc1nc2n(c(=O)c1CCN1CCC(c3noc4cc(F)ccc34)CC1)CCCC2
inactive: Potency [18] | Potency [3] | Potency [9] | Potency [14] | Potency [4] | Potency [8] | Potency [10] | outcome [11] | Potency [17]

CC[N+](CC)(CC)CCOC(=O)C(C1CCCC1)C1CCCC1
inactive: PLD induction [18] 0.0817% [at 7.66 µM] | Potency [3] | Potency [9] | Potency [14] | Potency [4] | Potency [16] | Potency [8] | Potency [10] | Potency [17]
active: Potency [7] 33.5 µM

COc1cccc2c1C(=O)c1c(O)c3c(c(O)c1C2=O)C[C@@](O)(C(C)=O)C[C@@H]3O[C@H]1C[C@H](N)[C@H](O)[C@H](C)O1
inactive: PLD induction [18] -3.33% [at 7.66 µM] | Potency [3] | Potency [8]
active: Potency [9] 615 nM and 2.11 µM | Potency [14] 1.09 µM and 1.88 µM | Potency [15] 0.0194 µM | Potency [6] 4.22 µM | Potency [7] 30.8 µM and 11.9 µM | Potency [17] 27.5 µM and 21.1 µM
77.4 µM (active) and inactive: Potency [16]

Nc1ccc(Oc2ccc(Cl)cc2)cc1
inactive: Potency [2] | Potency [3] | Potency [9] | Potency [14] | Potency [4] | Potency [5] | Potency [7] | Potency [8] | Potency [10] | outcome [11] | Potency [12] | Potency [17]

CCO[Si](OCC)(OCC)OCC
inactive: Potency [13] | Potency [2] | Potency [3] | Potency [9] | Potency [14] | Potency [4] | Potency [15] | Potency [5] | Potency [6] | Potency [7] | Potency [8] | outcome [11] | Potency [12] | Potency [17]

Source: PubChem BioAssay (Tox21)
